From PubChem BioAssay AID1159580 (chemical genetic matrix, 2015)
Where “and” joins values, the source holds several entries; their conditions need not be identical. Equal entries are not always repeated. Out of some 5,500 compounds screened, about 2,000 (36%) were called active. Not shown: some 18% with an inconclusive outcome. Rule as the data show it: active = normalized growth mostly below about 0.91 (no sharp cut-off); inconclusive = no clear call, values can overlap the other calls; inactive = mostly above about 0.92. Some of the results follow.

Assay: chemical genetic growth profiling, strain panel (AID 1159580);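 also: tested at 20 µM; growth read once vehicle control cultures reached saturation at 30 °C; 1 = growth at the plate median or of vehicle wells; lower values mean less growth of the strain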
Conditions: S. cerevisiae deletion strains, growth OD

Measured: normalized growth

OC[C@@H](O)[C@@H](O[C@@H]1O[C@H](CO)[C@@H](O)[C@H](O)[C@H]1O)[C@H](O)[C@@H](O)CO
inactive: locus YAL013W, strain DEP1, stronger effect = lower value 1.01 | locus YAL021C, strain ccr4, stronger effect = lower value 0.998 | locus YAL026C, strain drs2, stronger effect = lower value 0.982 | locus YAL030W, strain snc1, stronger effect = lower value 0.993 | locus YBL061C, strain skt5, stronger effect = lower value 1.01 | locus YBR009C, strain hhf1, stronger effect = lower value 1 | locus YBR021W, strain FUR4, stronger effect = lower value 1.03 | locus YBR023C, strain chs3, stronger effect = lower value 1 | locus YBR171W, strain sec66, stronger effect = lower value 0.989 | locus YBR229C, strain ROT2, stronger effect = lower value 1.01 | locus YBR231C, strain swc5, stronger effect = lower value 0.996 | locus YBR279W, strain paf1, stronger effect = lower value 0.979 | locus YCL011C, strain gbp2, stronger effect = lower value 0.989 | locus YCL016C, strain dcc1, stronger effect = lower value 1.01 | locus YCL029C, strain bik1, stronger effect = lower value 1.02 | locus YCL061C, strain MRC1, stronger effect = lower value 1 | locus YCL069W, strain vba3, stronger effect = lower value 0.972 | locus YCR088W, strain abp1, stronger effect = lower value 0.989 | locus YDL005C, strain med2, stronger effect = lower value 0.985 | locus YDL035C, strain GPR1, stronger effect = lower value 1.03 | locus YDL040C, strain nat1, stronger effect = lower value 0.989 | locus YDL074C, strain BRE1, stronger effect = lower value 1.01 | locus YDL101C, strain DUN1, stronger effect = lower value 1.01 | locus YDL134C, strain PPH21, stronger effect = lower value 1.01 | locus YDL185W, strain tfp1, stronger effect = lower value 1.01 | locus YDL192W, strain arf1, stronger effect = lower value 1.01 | locus YDR001C, strain nth1, stronger effect = lower value 0.996 | locus YDR069C, strain doa4, stronger effect = lower value 0.981 | locus YDR101C, strain arx1, stronger effect = lower value 1 | locus YDR137W, strain rgp1, stronger effect = lower value 1 | locus YDR150W, strain NUM1, stronger effect = lower value 0.998 | locus YDR159W, strain sac3, stronger effect = lower value 0.986 | locus YDR162C, strain NBP2, stronger effect = lower value 0.979 | locus YDR195W, strain ref2 0.958 | locus YDR297W, strain sur2, stronger effect = lower value 0.992 | locus YDR318W, strain mcm21, stronger effect = lower value 1.04 | locus YDR334W, strain swr1, stronger effect = lower value 0.984 | locus YDR335W, strain msn5, stronger effect = lower value 0.992 | locus YDR388W, stronger effect = lower value 1.01 | locus YDR392W, strain spt3, stronger effect = lower value 0.951 | locus YDR502C, strain sam2, stronger effect = lower value 0.994 | locus YEL003W, strain gim4, stronger effect = lower value 0.989 | locus YEL037C, strain rad23, stronger effect = lower value 0.966 | locus YEL061C, strain CIN8 (second series), stronger effect = lower value 0.977 | locus YEL061C, strain CIN8, stronger effect = lower value 1 | locus YER015W, strain faa2, stronger effect = lower value 1 | locus YER016W, strain bim1, stronger effect = lower value 0.996 | locus YER110C, stronger effect = lower value 1.02 | locus YER111C, strain swi4, stronger effect = lower value 0.972 | locus YER155C, strain BEM2 (second series), stronger effect = lower value 1.02 | locus YER155C, strain BEM2, stronger effect = lower value 0.987 | locus YER167W, strain BCK2, stronger effect = lower value 1.06 | locus YFR010W, strain ubp6, stronger effect = lower value 0.969 | locus YGL078C, strain dbp3, stronger effect = lower value 0.987 | locus YGL086W, strain mad1, stronger effect = lower value 1.03 | locus YGL167C, strain pmr1, stronger effect = lower value 1.01 | locus YGL173C, strain kem1, stronger effect = lower value 1 | locus YGL227W, strain vid30, stronger effect = lower value 0.99 | locus YGL240W, strain doc1, stronger effect = lower value 0.99 | locus YGL248W, strain PDE1, stronger effect = lower value 1.01 | locus YGL253W, strain hxk2, stronger effect = lower value 0.999 | locus YGR078C, strain PAC10, stronger effect = lower value 1.02 | locus YGR135W, strain pre9, stronger effect = lower value 1.03 | locus YGR229C, strain SMI1, stronger effect = lower value 1.02 | locus YGR252W, strain gcn5, stronger effect = lower value 1.07 | locus YHR013C, strain ard1, stronger effect = lower value 0.989 | locus YHR027C, strain rpn1, stronger effect = lower value 1 | locus YHR030C, strain SLT2, stronger effect = lower value 1 and 0.993 | locus YHR079C, strain IRE1 (second series), stronger effect = lower value 1.01 | locus YHR079C, strain IRE1, stronger effect = lower value 1.02 | locus YHR094C, strain hxt1, stronger effect = lower value 1.01 | locus YHR129C, strain ARP1, stronger effect = lower value 1.01 | locus YHR142W, strain chs7, stronger effect = lower value 0.998 | locus YHR200W, strain rpn10, stronger effect = lower value 1.02 | locus YIL066C, strain RNR3, stronger effect = lower value 1.01 | locus YIL073C, strain SPO22, stronger effect = lower value 1.1 | locus YIL125W, strain kgd1, stronger effect = lower value 1.01 | locus YIR030C, strain dcg1, stronger effect = lower value 1.01 | locus YJL092W, strain hpr5, stronger effect = lower value 0.991 | locus YJL095W, strain BCK1 (second series), stronger effect = lower value 1 | locus YJL095W, strain BCK1, stronger effect = lower value 1.02 and 0.987 | locus YJL115W, strain asf1, stronger effect = lower value 0.98 | locus YJL129C, strain trk1, stronger effect = lower value 1.01 | locus YJL134W, strain LCB3, stronger effect = lower value 1.01 | locus YJL154C, strain vps35, stronger effect = lower value 0.984 | locus YJL164C, strain tpk1, stronger effect = lower value 1 | locus YJL166W, strain qcr8, stronger effect = lower value 0.998 | locus YJL168C, strain set2, stronger effect = lower value 1.01 | locus YJL187C, strain SWE1 (second series), stronger effect = lower value 1.01 | locus YJL187C, strain SWE1, stronger effect = lower value 0.992 | locus YJR043C, strain POL32, stronger effect = lower value 1.07 | locus YJR066W, strain TOR1, stronger effect = lower value 0.95
